# Measured values taken from PubChem BioAssay.
# Results filed as inconclusive are left out. Calls of active or inactive are those of the source.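 Rule for the calls, unless noted: active = inhibition above 54%, about 3 SD of non-fluorescent compounds; inactive = the rest.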
# Columns and labels:
# [1] = rapamycin-like changes in RPL19A-GFP expression – cell-based, S. cerevisiae, multiplex flow cytometry, primary screen (AID 1862; in the data active = percent of DMSO control GFP below about 86%;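 note: lower values mimic rapamycin by blocking the RPL19A rise seen in DMSO cells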); settings: S. cerevisiae RPL19A-GFP strain, flow cytometry fluorescence, 3 h; at 10 µM; stronger effect = lower value
# [2] = TOR pathway GLN3 branch reporter MEP2-GFP changes – S. cerevisiae, multiplex flow cytometry, primary screen (AID 1867;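 active = GFP response, as percent of the DMSO control, above the screen-wide mean plus 3 SD, about 139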;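 note: median GFP channel fluorescence of barcode-gated MEP2-GFP cells measured by flow cytometry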); settings: S. cerevisiae MEP2-GFP strain, 3 h, at 10 µM, stronger effect = higher value, 100% means same as DMSO wells
# [3] = TOR pathway RTG branch CIT2 reporter changes – S. cerevisiae, GFP fusion, multiplex flow cytometry, primary screen (AID 1870;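 active = percent response above a set limit, the screen-wide mean plus 3 SD, cut at about 130% in these data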;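 note: barcoded CIT2-GFP strain pooled with four other GFP strains with rapamycin as positive control; median GFP fluorescence per well over plate mean of DMSO wells so 100% = DMSO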); settings: S. cerevisiae CIT2-GFP expression, 3 h, at 10 µM, stronger effect = higher value
# [4] = TOR pathway LAP4-GFP level changes – S. cerevisiae, multiplex flow cytometry, primary screen (AID 1873;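 active = GFP signal, as percent of the solvent control, above the screen mean plus 3 SD, about 149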); settings: S. cerevisiae LAP4-GFP expression, 3 h, at 10 µM, stronger effect = higher value
# [5] = yeast AGP1-GFP level changes, GLN3 branch – cell-based, multiplex flow cytometry, S. cerevisiae, primary screen (AID 1887;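 active = GFP signal above the screen-wide mean plus 3 SD, that is over about 124.5% of the solvent control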;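 note: AGP1-GFP fusion strain of S. cerevisiae within a five-strain barcoded multiplex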); settings: 3 h, at 10 µM, stronger effect = higher value
# [6] = reduced mouse 2C T cell binding to pMHC/ICAM-1 vesicles – MLPCN validation set, flow cytometry, LFA-1/ICAM-1 modulator project, pilot screen (AID 2523;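 active = response below a set limit, under 55% cells CD8-positive and vesicle-bound, and CD8 cells' 90th-percentile brightness under 279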;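 for vesicle binding response: mean PE anti-B7-1 fluorescence of CD8+ cells relative to row control; 100% = QL9-loaded vesicles with DMSO vehicle in the same plate row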); settings: 2C mouse CD8+ T cells, at 7 µM, stronger effect = lower value; double positive events: measured here: CD8+/vesicle+ event percentage
# [7] = target: Integrin beta-1 (Homo sapiens) + Integrin alpha-4 (Homo sapiens) (UniProt P13612+P05556); assay: alpha4beta1 integrin LIBS antibody binding reduction – U937 cells, HUTS-21 mAb, flow cytometry, validation set, VLA-4 allosteric modulator project, pilot screen (AID 2674;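 active = inhibition above 50%, about 3 SD of the validation set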;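 note: antibody binding induced by the VLA-4 ligand LDV present at three times its Kd; 0% = LDV ligand with antibody and no compound and 100% = antibody without LDV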); settings: HUTS-21 LIBS mAb binding, at 6.7 µM, stronger effect = higher value, binding induced by LDV ligand
# Chain of Integrin beta-1 (Homo sapiens) + Integrin alpha-4 (Homo sapiens) (P05556 whole entry, looked up): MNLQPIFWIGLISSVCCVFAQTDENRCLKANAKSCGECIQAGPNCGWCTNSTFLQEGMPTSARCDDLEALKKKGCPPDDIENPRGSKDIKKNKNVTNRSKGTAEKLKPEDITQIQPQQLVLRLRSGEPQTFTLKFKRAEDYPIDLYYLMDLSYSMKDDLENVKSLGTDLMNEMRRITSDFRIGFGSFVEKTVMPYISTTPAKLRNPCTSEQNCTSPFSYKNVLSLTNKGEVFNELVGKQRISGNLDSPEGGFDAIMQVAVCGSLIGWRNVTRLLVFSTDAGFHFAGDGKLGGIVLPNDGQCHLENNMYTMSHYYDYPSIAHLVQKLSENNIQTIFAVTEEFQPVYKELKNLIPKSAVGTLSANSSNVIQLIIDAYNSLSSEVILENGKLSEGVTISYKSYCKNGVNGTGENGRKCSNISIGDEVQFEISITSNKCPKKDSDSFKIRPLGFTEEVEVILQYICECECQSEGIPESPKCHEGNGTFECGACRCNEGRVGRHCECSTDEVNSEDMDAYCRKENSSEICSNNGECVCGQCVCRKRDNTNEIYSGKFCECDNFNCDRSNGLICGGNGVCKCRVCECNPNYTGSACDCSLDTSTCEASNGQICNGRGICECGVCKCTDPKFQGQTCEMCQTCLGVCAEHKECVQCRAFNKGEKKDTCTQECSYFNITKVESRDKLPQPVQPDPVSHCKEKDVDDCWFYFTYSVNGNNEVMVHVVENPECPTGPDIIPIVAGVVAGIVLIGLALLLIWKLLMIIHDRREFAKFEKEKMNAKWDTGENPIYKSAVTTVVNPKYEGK
# Chain of Integrin beta-1 (Homo sapiens) + Integrin alpha-4 (Homo sapiens) (P13612 whole entry, looked up): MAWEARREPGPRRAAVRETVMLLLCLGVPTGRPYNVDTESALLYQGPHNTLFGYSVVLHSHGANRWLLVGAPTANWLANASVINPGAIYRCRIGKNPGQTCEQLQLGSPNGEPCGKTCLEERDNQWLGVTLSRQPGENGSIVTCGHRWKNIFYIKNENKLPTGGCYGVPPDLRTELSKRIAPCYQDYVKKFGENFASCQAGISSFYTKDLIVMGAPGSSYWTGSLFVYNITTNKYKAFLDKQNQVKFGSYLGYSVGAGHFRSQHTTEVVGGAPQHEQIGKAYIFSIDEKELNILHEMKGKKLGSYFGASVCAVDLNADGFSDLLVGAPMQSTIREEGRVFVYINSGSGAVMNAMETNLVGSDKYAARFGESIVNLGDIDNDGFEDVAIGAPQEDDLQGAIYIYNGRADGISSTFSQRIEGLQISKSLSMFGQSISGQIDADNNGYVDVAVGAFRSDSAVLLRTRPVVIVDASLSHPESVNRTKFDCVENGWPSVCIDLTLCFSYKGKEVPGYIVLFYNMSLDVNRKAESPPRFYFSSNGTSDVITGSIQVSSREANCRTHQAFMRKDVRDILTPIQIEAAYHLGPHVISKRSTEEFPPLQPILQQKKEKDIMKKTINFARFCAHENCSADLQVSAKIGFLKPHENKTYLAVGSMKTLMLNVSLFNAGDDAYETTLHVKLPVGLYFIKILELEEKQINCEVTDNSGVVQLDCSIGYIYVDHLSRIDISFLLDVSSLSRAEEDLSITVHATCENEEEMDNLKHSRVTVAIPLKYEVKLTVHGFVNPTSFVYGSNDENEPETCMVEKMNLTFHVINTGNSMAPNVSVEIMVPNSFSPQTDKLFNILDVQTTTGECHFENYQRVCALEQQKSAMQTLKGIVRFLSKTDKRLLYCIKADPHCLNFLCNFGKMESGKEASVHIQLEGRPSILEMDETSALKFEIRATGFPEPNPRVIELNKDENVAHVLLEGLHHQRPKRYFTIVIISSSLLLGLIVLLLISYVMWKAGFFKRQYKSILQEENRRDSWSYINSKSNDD
# [8] = calorie-restriction mimetic ROS inhibitors, yeast – validation compound set, pilot screen (AID 2706;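 active = superoxide response below 65% of plate, a cut near 3 SD across the whole screen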;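 note: yeast exposed to compound for one week at 30 degrees C before staining; 100% = mean of all compound wells on the same plate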); settings: S. cerevisiae aging, superoxide DHE fluorescence; at 10 µM; stronger effect = lower value
# [9] = target: Beta-adrenergic receptor kinase 1 (Homo sapiens) (UniProt P25098); assay: GRK2 binders displacing RNA aptamer, biochemical, validation, human GRK2, bead flow cytometry (AID 488806;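 active = aptamer binding inhibition above 30%, about 3 SD of noise from non-fluorescent compounds; inactive = inhibition at or below 30%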); settings: bead-bound GRK2, FAM-aptamer displacement, at 10 µM, stronger effect = higher value
# Chain of Beta-adrenergic receptor kinase 1 (Homo sapiens) (P25098 whole entry, looked up): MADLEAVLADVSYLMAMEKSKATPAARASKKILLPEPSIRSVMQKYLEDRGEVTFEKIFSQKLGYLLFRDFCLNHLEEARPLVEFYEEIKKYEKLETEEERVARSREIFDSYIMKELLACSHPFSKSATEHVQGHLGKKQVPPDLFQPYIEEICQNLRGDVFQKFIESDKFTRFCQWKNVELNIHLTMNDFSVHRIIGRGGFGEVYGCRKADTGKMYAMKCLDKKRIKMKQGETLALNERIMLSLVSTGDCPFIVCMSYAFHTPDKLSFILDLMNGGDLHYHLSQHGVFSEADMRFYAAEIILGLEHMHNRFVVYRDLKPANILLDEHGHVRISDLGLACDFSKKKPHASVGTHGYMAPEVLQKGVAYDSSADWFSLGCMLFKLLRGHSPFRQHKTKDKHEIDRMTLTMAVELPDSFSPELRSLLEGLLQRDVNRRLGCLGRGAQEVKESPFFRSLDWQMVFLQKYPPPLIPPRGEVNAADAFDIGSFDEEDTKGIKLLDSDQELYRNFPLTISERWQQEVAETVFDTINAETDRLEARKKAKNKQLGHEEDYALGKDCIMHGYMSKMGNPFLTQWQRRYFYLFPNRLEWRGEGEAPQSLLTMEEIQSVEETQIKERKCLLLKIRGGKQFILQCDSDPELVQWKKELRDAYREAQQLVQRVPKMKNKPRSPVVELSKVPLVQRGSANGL
# [10] = target: Beta-2 adrenergic receptor (Homo sapiens) (UniProt P07550); assay: agonist-induced loss of surface beta2AR – cell-based, FAP fluorogen, flow cytometry, validation set, pilot screen (AID 504459;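 active = percent response above 42, roughly 3 SD of non-fluorescent test compounds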;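 note: agonist-driven loss of surface beta2AR via internalization measured by FAP dye flow cytometry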); settings: Am2.2-beta2AR cells, at 10 µM, stronger effect = higher value
# Chain of Beta-2 adrenergic receptor (Homo sapiens) (P07550 whole entry, looked up, the tested form may be a part): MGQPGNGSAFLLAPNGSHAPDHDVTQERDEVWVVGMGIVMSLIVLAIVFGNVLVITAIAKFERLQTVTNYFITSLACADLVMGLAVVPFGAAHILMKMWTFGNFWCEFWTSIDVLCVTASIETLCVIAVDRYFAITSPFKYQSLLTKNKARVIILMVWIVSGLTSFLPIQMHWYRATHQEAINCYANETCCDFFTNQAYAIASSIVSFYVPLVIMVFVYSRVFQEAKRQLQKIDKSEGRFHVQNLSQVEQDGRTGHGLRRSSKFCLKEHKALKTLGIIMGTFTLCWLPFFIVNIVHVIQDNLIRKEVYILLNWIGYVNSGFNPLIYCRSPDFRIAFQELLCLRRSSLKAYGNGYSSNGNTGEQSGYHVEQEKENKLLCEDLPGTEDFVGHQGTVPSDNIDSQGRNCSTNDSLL
# [11] = target: AP-2 complex subunit beta (Homo sapiens) (UniProt P63010); assay: beta-arrestin/AP2 interaction blockers – biochemical, validation set, GST-AP2 beads, flow cytometry, pilot screen (AID 504541); settings: FITC arrestin peptide, at 10 µM, stronger effect = higher value, AP2 beta2 appendage fragment, R879A mutant;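 note: AP2 carries R879A mutation and is captured from E. coli lysate; bead-bound FITC arrestin peptide fluorescence measuring arrestin peptide binding to AP2; 0% = DMSO wells and 100% = excess unlabeled arrestin peptide control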
# Chain of AP-2 complex subunit beta (Homo sapiens) (P63010 whole entry, looked up, the tested form may be a part, one chain of several): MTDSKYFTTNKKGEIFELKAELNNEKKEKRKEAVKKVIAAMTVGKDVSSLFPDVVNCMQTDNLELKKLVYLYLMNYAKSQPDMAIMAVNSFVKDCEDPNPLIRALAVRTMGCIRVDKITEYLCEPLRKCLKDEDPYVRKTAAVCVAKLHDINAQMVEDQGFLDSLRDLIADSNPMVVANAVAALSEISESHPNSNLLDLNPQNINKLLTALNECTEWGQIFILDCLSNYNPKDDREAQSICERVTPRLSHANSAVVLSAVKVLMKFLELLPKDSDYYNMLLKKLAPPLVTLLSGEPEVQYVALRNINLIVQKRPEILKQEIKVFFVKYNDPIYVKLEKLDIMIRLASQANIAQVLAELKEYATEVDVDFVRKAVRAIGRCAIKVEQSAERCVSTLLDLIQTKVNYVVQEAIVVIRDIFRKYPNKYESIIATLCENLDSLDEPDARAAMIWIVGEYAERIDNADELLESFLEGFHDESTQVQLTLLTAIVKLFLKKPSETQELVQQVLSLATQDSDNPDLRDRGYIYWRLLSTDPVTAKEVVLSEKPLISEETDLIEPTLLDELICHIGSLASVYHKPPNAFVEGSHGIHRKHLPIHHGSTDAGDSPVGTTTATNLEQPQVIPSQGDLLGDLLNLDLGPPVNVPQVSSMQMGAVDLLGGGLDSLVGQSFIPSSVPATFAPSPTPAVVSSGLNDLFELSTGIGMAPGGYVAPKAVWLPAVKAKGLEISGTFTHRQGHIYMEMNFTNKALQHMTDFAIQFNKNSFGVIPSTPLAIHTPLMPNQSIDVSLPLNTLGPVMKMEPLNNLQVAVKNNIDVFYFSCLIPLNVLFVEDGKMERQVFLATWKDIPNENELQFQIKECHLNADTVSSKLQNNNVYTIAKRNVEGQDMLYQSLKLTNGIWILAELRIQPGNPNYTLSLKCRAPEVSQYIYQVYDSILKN
# [12] = cytosolic pH regulators acting via V-ATPase – S. cerevisiae, pHLuorin, HTS validation (AID 504600; in the data active = response above about 15%;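 note: plate controls were DMSO for no effect and reference compound for full effect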); settings: V-ATPase proton transport, at 10 µM, stronger effect = higher value
# [13] = system: anti-desmoglein-3 scFv antibody binding to human DSG3; assay: blockers of pathogenic pemphigus antibody–desmoglein-3 binding – biochemical, validation compound set, bead-based, flow cytometry, pilot screen (AID 588368;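 active = binding below the plate cutoff, the plate median minus 3 SD, with a reading above zero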;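 note: signal is the median channel fluorescence of bead-bound GFP antibody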); settings: Protein G beads, DSG3-Fc, scFv-GFP binding, at 10 µM, stronger effect = lower value
# [14] = Nile Red efflux blockade in pump-expressing yeast – validation compound set, multiplex, phenotypic, pilot screen (AID 588506;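 active = efflux inhibition above 0.42, the validation set average plus 4 SD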;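 note: Nile Red retained in cells so higher fluorescence means more efflux inhibition; 0 = negative control wells and 1 = enniatin B 25 µM full block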); settings: S. cerevisiae pump-expressing triplex, Nile Red efflux flow cytometry; at 10 µM; stronger effect = higher value; the pumps come from Candida albicans
# [15] = target: ATP-binding cassette sub-family B member 6 (Homo sapiens) (UniProt Q9NP58); assay: blockers of ABCB6-driven porphyrin uptake – K562-ABCB6 cells, flow cytometry, validation set, pilot screen (AID 588550;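 active = inhibition above the screen-wide mean plus 3 SD, about 51%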;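 note: 0% = DMSO wells and 100% = benzethonium chloride 70 µM positive control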); settings: K562-ABCB6 porphyrin accumulation, 1 h, at 10 µM, stronger effect = higher value
# Chain of ATP-binding cassette sub-family B member 6 (Homo sapiens) (Q9NP58 whole entry, looked up): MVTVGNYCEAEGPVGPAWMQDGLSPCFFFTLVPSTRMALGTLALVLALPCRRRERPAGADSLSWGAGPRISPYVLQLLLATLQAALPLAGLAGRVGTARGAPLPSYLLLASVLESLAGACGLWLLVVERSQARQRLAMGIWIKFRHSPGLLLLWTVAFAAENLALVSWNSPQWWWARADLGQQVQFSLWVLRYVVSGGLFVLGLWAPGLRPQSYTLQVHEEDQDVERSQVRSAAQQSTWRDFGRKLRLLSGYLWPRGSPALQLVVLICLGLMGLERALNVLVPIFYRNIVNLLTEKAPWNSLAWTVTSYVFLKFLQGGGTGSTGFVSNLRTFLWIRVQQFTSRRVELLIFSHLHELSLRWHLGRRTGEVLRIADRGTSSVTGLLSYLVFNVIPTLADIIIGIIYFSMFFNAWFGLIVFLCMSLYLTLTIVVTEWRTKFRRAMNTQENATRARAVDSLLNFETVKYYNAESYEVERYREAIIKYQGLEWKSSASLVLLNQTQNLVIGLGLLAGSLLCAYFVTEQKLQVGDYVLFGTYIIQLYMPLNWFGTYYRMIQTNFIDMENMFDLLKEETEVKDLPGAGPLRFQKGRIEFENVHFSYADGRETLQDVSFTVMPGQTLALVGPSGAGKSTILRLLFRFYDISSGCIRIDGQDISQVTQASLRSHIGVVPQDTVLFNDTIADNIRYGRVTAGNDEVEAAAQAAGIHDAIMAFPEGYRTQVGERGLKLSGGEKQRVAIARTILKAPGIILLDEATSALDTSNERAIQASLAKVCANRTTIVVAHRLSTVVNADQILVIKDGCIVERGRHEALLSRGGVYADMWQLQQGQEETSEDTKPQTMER
# [16] = AML differentiation inducers, ER-HoxA9 marrow cells – cell-based, GFP/MAC1 double positive, flow cytometry, validation set, primary screen (AID 588685;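 active = differentiation response of at least 50%, scaled between solvent and reference control, from cells with both markers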;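 note: compound exposure lasts four days before antibody staining and flow analysis; 0% = DMSO wells and 100% = 5 µM fulvestrant positive control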); settings: stronger effect = higher value, normalized: vehicle 0, fulvestrant 100
Structure (SMILES),percent of DMSO control GFP [1],GFP response vs DMSO [2],percent response of DMSO control [3],GFP response vs DMSO [4],"GFP response, % of DMSO [5]",double positive events [6] [%],vesicle binding response [6],inhibition [7],superoxide response (% of plate) [8],aptamer binding inhibition [9],response [10],inhibition [11],response [12],binding (% of control) [13],efflux inhibition (fraction of control) [14],inhibition [15],differentiation response [16]
Fc1ccccc1CNCCC(Cc1ccccc1)c1ccc2c(c1)OCO2 (stereo not given),98.8% (inactive),107% (inactive),96% (inactive),90.2% (inactive),94.9% (inactive),63.8,99.6% (inactive),8.28% (inactive),104% (inactive),-1% (inactive),14% (inactive),11.7% (inactive),1.06% (inactive),105% (inactive),-0.22 (inactive),4% (inactive),-5.68% (inactive)
CC1(C)C(=O)OC(/C=C\c2ccccc2)C(C)(C)C1=O (stereo not given),98.4% (inactive),101% (inactive),95.7% (inactive),112% (inactive),107% (inactive),64.8,160% (inactive),1.44% (inactive),80.2% (inactive),6% (inactive),-19.9% (inactive),6.83% (inactive),-6.88% (inactive),97.3% (inactive),-0.09 (inactive),3% (inactive),4.86% (inactive)
CC(C)CC(NC(=O)c1cccc(Cl)c1)C(=O)O (stereo not given),94.6% (inactive),102% (inactive),94.8% (inactive),129% (inactive),101% (inactive),60.5,207% (inactive),-7.25% (inactive),113% (inactive),0% (inactive),-14.8% (inactive),14.1% (inactive),1.45% (inactive),98% (inactive),-0.13 (inactive),2% (inactive),-5.6% (inactive)
N#Cc1cc2c([nH]c1=O)CCCC2,103% (inactive),98.3% (inactive),108% (inactive),90.7% (inactive),108% (inactive),63.2,184% (inactive),16.1% (inactive),89.5% (inactive),0% (inactive),-10.3% (inactive),-13.1% (inactive),12.5% (inactive),97.7% (inactive),-0.04 (inactive),-2% (inactive),-5.62% (inactive)
CCOC(=O)C1=C(C)N[C@@]2(O)c3ccccc3C(=O)[C@@]12O,102% (inactive),106% (inactive),106% (inactive),92.2% (inactive),98.5% (inactive),65.1,254% (inactive),-7.25% (inactive),96.8% (inactive),1% (inactive),-1.07% (inactive),12.9% (inactive),13% (inactive),99.3% (inactive),-0.21 (inactive),6% (inactive),-21.6% (inactive)
